# Screening data from PubChem.
# Rows were chosen to be rich in hits. Some 10% of all compounds tested hit in one or more screens of this group.
# L3MBTL1 block – inhibitors of human L3MBTL1; actives 0.66% (n = 230,000); Potency, µM (highest dose often 57.1 µM), inactives show top-dose activity, negative = inhibition, actives largely listed as inhibitors; AlphaScreen L3MBTL1–H3K9me1 peptide binding; note: % is set by controls: 0 for no effect and ±100 for the full control effect; nearly all actives have a fitted effect of over 60% in size
#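 First, the protein-peptide complex forms for 30 min at room temperature (L3MBTL1 50 nM, biotinylated H3K9me1 peptide 75 nM). Next, compounds are pin-transferred and incubated 30 min. Finally, AlphaScreen beads are added and read after 30 min.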
# HP1b chromo inh – inhibitors of HP1-beta chromodomain binding to methylated histone tails; AlphaScreen HP1-beta / biotin-H3K9me3 peptide binding; actives 0.56% (n = 390,000); AID 540317; Potency, µM (titrated, usually from 114 µM), for the others: at the highest dose activity change, negative = inhibition, most hits filed as inhibitors; P83916; note: nearly all actives have a fitted effect of over 70% in size
# Target sequence (P83916 whole entry, looked up): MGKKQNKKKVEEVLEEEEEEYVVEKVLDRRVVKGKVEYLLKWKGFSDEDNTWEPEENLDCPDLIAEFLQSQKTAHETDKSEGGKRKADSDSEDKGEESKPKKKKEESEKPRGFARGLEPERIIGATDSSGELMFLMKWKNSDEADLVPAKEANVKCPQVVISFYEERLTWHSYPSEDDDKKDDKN
#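 AlphaScreen: HP1-beta (50 nM) preformed 30 min with biotin-H3(1-18)K9me3 peptide (50 nM) in PBS pH 7.4, 0.01% Tween-20. Compound added for 30 min at RT, then streptavidin donor/nickel chelate acceptor beads (10 ug/mL) for 30 min.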
# JMJD2A Tudor inh – inhibitors of human JMJD2A Tudor domain; Potency, µM (top dose mostly 114 µM), inactives show at the top dose activity change, negative = inhibition, hits mostly inhibitors; O75164; AlphaScreen JMJD2A-Tudor / H3K4me3 peptide binding; AID 504339; actives 4.4% (n = 390,000); note: % is set by controls: 0 for no effect and ±100 for the full control effect; nearly all actives have a fitted effect of over 50% in size
# BAZ2B inh – blocks human BAZ2B; Q9UIF8; AlphaScreen BAZ2B-H3K14Ac peptide displacement; Potency, µM (series often up to 114 µM), inactives show at the highest dose activity change, negative = inhibition, usual class: inhibitors; actives 4.4% (n = 360,000); note: % is set by controls: 0 for no effect and ±100 for the full control effect; nearly all actives have a fitted effect of over 60% in size
#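 Protein-peptide AlphaScreen: BAZ2B 50 nM, b-H3K14Ac 50 nM, 1x PBS pH 7.4 + 0.01% Tween-20. Preincubation 30 min RT; cpd 30 min RT (top 110 uM); beads 20 min RT, light-protected.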
# G9a block – inhibitors of human histone lysine methyltransferase G9a; Potency, µM (top dose mostly 102 µM), inactives show top-dose activity, negative = inhibition, actives largely listed as inhibitors; actives 8.8% (n = 350,000); AID 504332; G9a H3K9 monomethylation, AlphaScreen, 2 h; note: % is set by controls: 0 for no effect and ±100 for the full control effect; nearly all actives have a fitted effect of over 75% in size
# Target sequence (Q96KQ7 913-1193 limits assumed): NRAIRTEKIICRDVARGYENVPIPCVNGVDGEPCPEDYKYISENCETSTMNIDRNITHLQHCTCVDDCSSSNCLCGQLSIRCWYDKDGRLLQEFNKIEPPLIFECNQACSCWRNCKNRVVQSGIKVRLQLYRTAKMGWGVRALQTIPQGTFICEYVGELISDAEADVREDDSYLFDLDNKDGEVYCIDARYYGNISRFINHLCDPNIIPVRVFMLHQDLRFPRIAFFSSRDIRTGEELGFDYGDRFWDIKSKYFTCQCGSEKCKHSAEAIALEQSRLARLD
#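 Quantitative HTS format: methyltransferase activity on a biotin-tagged H3K9 peptide is measured by AlphaScreen, using a rabbit anti-monomethyl-H3K9 antibody with streptavidin donor and anti-IgG acceptor beads. Final levels are 20 nM enzyme, 500 nM peptide, 20 uM SAM; 2 h RT.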
# GLS inhibitor – glutaminase GLS (human) inhibition; AID 624170; actives 0.21% (n = 410,000); GLS enzymatic activity, qHTS titration; Potency, µM (doses to about 45.5 µM), inactives show at the highest dose activity change, negative = inhibition, most hits filed as inhibitors; note: % is set by controls: 0 for no effect and ±100 for the full control effect
#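 Read-out is an Amplex red fluorescence increase coupled through glutamate oxidase and HRP, measured before and after 30 min room-temperature incubation. hKGA is in 45 mM KH2PO4 (pH 8.2) with 0.02% Tween-20; glutamine added as 1mM solution.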
# * marks the source's active call; other numbers are inactive results; ? = inconclusive; nt = no result given; ! = not confirmed by another sample; [ ] = another dose, or the depositor's remark. Calls come from the whole dose curve; as a rule, active = well fitted curve in the direction sought with a large enough effect; inconclusive = small, poorly fitted or top-dose-only effect, or another doubt; inactive = no such curve, though single readings can be large; an effect the other way counts as inactive or inconclusive. Potency is the fitted concentration of half-maximal effect.
SMILES,L3MBTL1 block,HP1b chromo inh,JMJD2A Tudor inh,BAZ2B inh,G9a block,GLS inhibitor
CCn1c(O)c(C(c2ccccn2)c2c(O)n(CC)c(=S)[nH]c2=O)c(=O)[nH]c1=S,-2.8%,21.1%,3.98µM*,31.6µM*,?,64.0%
NC1=N[C@H](O)[C@H]2C3O[C@]4(O)O[C@H](C(O)[C@@]2(N1)[C@@H]4O)C3(O)CO (stereo partly drawn),nt,nt,nt,nt,1.6%[59 µM],nt
Cc1cccc(CN2CCc3nc(N4CCN(c5ccccn5)CC4)ncc3C2)c1,nt,6.1%,79.4µM*,50.1µM*,?,-5.1%
O=C1CC(=O)N(Cc2ccccc2)C(=S)N1,nt,-1.5%,-17.5%,-4.8%,79.4µM*,-15.6%
C=CCn1c(O)c(/C=N/N2CCCCC2c2cccnc2)c(=O)[nH]c1=S (stereo not drawn),-4.3%,25.7%,-3.8%,7.9%,20.2%[59 µM],26.3%
O=[N+]([O-])c1ccc(O)c([N+](=O)[O-])c1,nt,17.6%,?,nt,-49.0%[2.33 µM],-7.2%
Brc1cccc(CNCCc2ccc3c(c2)OCO3)c1,-1.2%,-34.3%,22.4µM*,56.2µM*,nt,3.5%
CC1CC[C@]2(NC1)OC1CC3C4CC=C5CC(O)CC[C@@]5(C)C4CC[C@]3(C)C1C2C (stereo partly drawn),nt,nt,nt,nt,-47.7%[2.33 µM],nt
CCOc1ccc(NC(=O)C2CCCN2C(=O)Oc2ccccc2)cc1 (stereo not drawn),nt,35.7%[57 µM],?,-21.7%,-9.2%,0.0%
O=C1Nc2cc(C(=O)N3CCC4(CC3)OCCO4)ccc2NC1CSCc1cccc(F)c1 (stereo not drawn),nt,nt,nt,-22.0%,7.08µM*,nt
O=C(Oc1ccccc1)N1CCC2(CCCN(Cc3nccs3)C2)CC1,nt,nt,nt,nt,-8.1%[12.7 µM],nt
COc1ccc(CN2C(=O)CC(=O)NC2=O)cc1,-9.8%,27.5%,-4.6%,0.0%,-14.7%,0.2%
CCCN1CCCC2Cc3nc(N)ncc3CC21 (stereo not drawn),nt,nt,nt,nt,-7.3%[59 µM],15.0%
C/C(=C\c1csc(C)n1)[C@@H]1C[C@@H]2O[C@]2(C)CCC[C@H](C)[C@H](O)[C@@H](C)C(=O)C(C)(C)[C@@H](O)CC(=O)O1,nt,nt,nt,nt,6.7%[12.7 µM],-0.3%
COc1ccc(CCNC(=O)CCc2c(C)nc3c(-c4ccc(F)cc4)c(C)nn3c2C)cc1OC,nt,47.7%,-8.8%,-24.5%,16.2%[59 µM],3.9%
CNc1ccc2oc(C[C@@H]3OC4(CC[C@@H]3C)O[C@H]([C@@H](C)C(=O)c3ccc[nH]3)[C@H](C)C[C@H]4C)nc2c1C(=O)O (stereo partly drawn),nt,nt,nt,nt,15.8µM*,nt
COCC(=O)N1CCC2(CCCN(Cc3ccncc3)C2)CC1,nt,nt,nt,nt,-4.4%[12.7 µM],nt
O=C1CC2OCC=C3CN4CC[C@@]56c7ccccc7N1C5C2C3CC46 (stereo partly drawn),nt,nt,nt,nt,-31.8%[2.33 µM],nt
O=C1NC(=S)N(c2ccc(F)cc2)C(=O)/C1=C\c1ccoc1,nt,5.62µM*,3.16µM*,14.1µM*,7.94µM*,127.6%
CN1CCN(c2ccc(N)cc2Cl)CC1,nt,28.2µM*,?,?,39.8µM*,0.0%
CCn1cc(C(=O)O)c(=O)c2ccc(C)nc21,-1.0%,6.3%,-16.5%,79.4µM*,8.91µM*!,8.3%
COc1ccccc1NC(=O)c1cc[n+](C)cc1,3.2%,15.6%,-4.3%,?,35.5µM*,18.5%
COC(=O)CSc1n[nH]c(=S)s1,5.2%,28.2µM*,?,-28.5%,7.94µM*,-1.7%
Nc1c2c(nc3sc4c(c13)CCCC4)CCCCC2,2.6%,-32.9%,79.4µM*,-8.1%,?,6.1%
CCC(C)/C=C(C)/C=C/C1=CC2=C(Cl)C(=O)C(C)(OC(C)=O)C(=O)C2=CO1 (stereo not drawn),?,?,35.5µM*,25.1µM*,-45.4%[12.7 µM],-6.5%
SMILES,L3MBTL1 block,HP1b chromo inh,JMJD2A Tudor inh,BAZ2B inh,G9a block,GLS inhibitor
Cc1cc(C=C2C(=O)N(C)C(=O)N(C)C2=O)c(C)n1-c1ccccc1,nt,64.7%,-5.2%,-7.8%,7.94µM*,-3.2%
CC[C@H](C)/C=C(C)/C=C/C1=CC2=C(Cl)C(=O)[C@@](C)(OC(C)=O)C(=O)C2=CO1,nt,50.1µM*,56.2µM*,nt,nt,-0.5%
Oc1cccc2cccnc12,nt,-1.5%,?,10µM*,16.9%[59 µM],?
COc1ccccc1CC(=O)Nc1ccc2c(c1)OC1(CCCC1)O2,-8.9%,?,?,nt,nt,-9.9%
C/C=C(\CC)C(=O)NC(N)=O,nt,nt,nt,nt,nt,-5.1%
CN(C)c1ccc2c(c1)N=C(c1ccco1)OP2(=S)N1CCOCC1 (stereo not drawn),-7.6%,11.2µM*,79.4µM*,?,14.1µM*,-4.4%
O=C(Nc1ccccc1-c1ccc(Cl)cc1)c1cccnc1Cl,nt,nt,nt,nt,nt,2.4%[99.4 µM]
COCOC1CCC2C3CCC4=CC(=O)CCC4=C3C=CC12C (stereo not drawn),nt,?,79.4µM*,nt,nt,2.5%
N#Cc1cccc(NC(=O)N2CC3(CCN(C(=O)Oc4ccccc4)CC3)C2)c1,nt,nt,nt,nt,11.0%[12.7 µM],nt
CN(C)c1ccc(P(=O)(Nc2ccc([N+](=O)[O-])cc2)N2CCOCC2)c(NC(=O)c2cccs2)c1 (stereo not drawn),-6.2%,-8.5%,-26.7%,?,44.7µM*,11.5%
CCOc1ccc(C2c3c(-c4ccccc4O)n[nH]c3C(=O)N2Cc2ccncc2)cc1 (stereo not drawn),nt,24.9%,?,-30.3%,3.4%[59 µM],22.3%
CC(=O)c1c(COC(=O)c2cccnc2)nc2ccccc2[n+]1[O-],-1.3%,28.4%,-9.1%,4.8%,10µM*,-1.8%
O=c1[nH]c(=O)n(Cc2ccco2)c(O)c1/C=N/N1CCCCCC1,-11.6%,7.0%,-13.2%,-7.7%,?,?
